# Source: ChEMBL document CHEMBL3988442, “University of Dundee, Small-Polar-MMV Screening Library” (2021)
# The campaign covered roughly 69,000 compounds. About 1,000 (1.4%) showed an effect of 50% or more. The sample holds strong results, similar compounds and a random draw of the others, so the mix is not that of the screen.
# Test system: Leishmania donovani
# Test: Leishmania intramacrophage assay
# Type: functional, organism-based
# Design: scale not given: in the data most compounds retested in dose-response had high values
smiles,measurement,setting,value
CC(C)(C)c1cc(CN2C[C@H]3CC[C@@H]2CN(Cc2ccccn2)C3)n[nH]1,Percent Effect,"30.3 µM, […]",4.97%
CC(C)N(C)S(=O)(=O)N(Cc1cccs1)CC1CCCO1 (stereo unspecified),Percent Effect,"30.3 µM, […]",-50.49%
CC(C)c1nc(CNc2ccc(CNS(C)(=O)=O)cc2)cs1,Percent Effect,"30.3 µM, […]",21.12%
CC(C)c1cc(NCc2csc(C(C)C)n2)nc(N)n1,Percent Effect,"30.3 µM, […]",50.61%
CC(C)c1cc(NCc2csc(N(C)C)n2)nc(N)n1,Percent Effect,"30.3 µM, […]",41.43%
Cc1cnc(C(=O)N2CCC3(CCCN(c4nncs4)C3)C2)cn1 (stereo unspecified),Percent Effect,"30.3 µM, […]",29.83%
O=C(O)C(F)(F)F.O=C(c1ccco1)N1CCCC2(CCN(c3nncs3)C2)C1 (stereo unspecified),Percent Effect,"30.3 µM, […]",36.42%
Cn1cc(CN2CCCC3(CCN(C(=O)c4ccccn4)C3)C2)cn1.O=C(O)C(F)(F)F.O=C(O)C(F)(F)F.O=C(O)C(F)(F)F (stereo unspecified),Percent Effect,"30.3 µM, […]",77.43%
Cn1cc(CN2CCC3(CCCN(Cc4ccccn4)C3)CC2)cn1,Percent Effect,"30 µM, 30.03 µM",51.96%
Cn1cc(CN2CCCC3(CCN(C(=O)c4cnccn4)C3)C2)cn1.O=C(O)C(F)(F)F.O=C(O)C(F)(F)F (stereo unspecified),Percent Effect,"30.3 µM, […]",26.24%
Cn1cc(CN2CCCC23CCN(C(=O)c2ccccn2)CC3)cn1.O=C(O)C(F)(F)F,Percent Effect,"30.3 µM, […]",-2.86%
O=C(O)C(F)(F)F.O=C(c1ccccn1)N1CCC2(CCCN(c3nncs3)C2)C1 (stereo unspecified),Percent Effect,"30.3 µM, […]",54.23%
Cc1cccc(CN2CCC3(CCCN(Cc4cnn(C)c4)C3)C2)n1.O=C(O)C(F)(F)F.O=C(O)C(F)(F)F (stereo unspecified),Percent Effect,"30.3 µM, […]",37.49%
Cn1cc(CN2CCC3(CC2)CCN(Cc2ccccn2)CC3)cn1,Percent Effect,"30.3 µM, […]",-5.313%
CCOc1ccc(NC(=O)N(C)Cc2cnn(C)c2)c(C)c1,Percent Effect,"30.3 µM, […]",28.5%
CC(C)N1CCO[C@H]2CN(C(=O)c3ccoc3)C[C@H]21.O=C(O)C(F)(F)F,Percent Effect,"30 µM, 30.03 µM",-20.99%
Cn1cnc2c1C(COCc1cccnc1)N(Cc1ccccn1)CC2 (stereo unspecified),Percent Effect,"30 µM, 30.03 µM",6.459%
CC(C)(C)c1n[nH]c(C2CN(Cc3nnc(C4CCC4)o3)CCO2)n1 (stereo unspecified),Percent Effect,30 µM,11.21%
CCN(C)c1ncnc2c1CCN(Cc1ccncc1)CC2.O=C(O)C(F)(F)F.O=C(O)C(F)(F)F.O=C(O)C(F)(F)F,Percent Effect,"30.3 µM, […]",31.79%
CCn1cc(CN(C)S(=O)(=O)c2cnn(C)c2)cn1,Percent Effect,"30.3 µM, […]",50.44%
CCn1cc(CN(C)S(=O)(=O)c2ccc(Cl)cc2)cn1,Percent Effect,"30 µM, 30.03 µM",2.361%
CCn1cc(CN(C)S(=O)(=O)c2ccccc2)cn1,Percent Effect,"30.3 µM, […]",11.15%
C[C@@H]1CN(Cc2ccoc2)C[C@]12CCN(CC(=O)N(C)C)C2=O.O=C(O)C(F)(F)F,Percent Effect,"30.3 µM, […]",1.993%
NC(=O)c1ccnc(N2CCCC(CO)(Cc3ccc(F)cc3)C2)c1 (stereo unspecified),Percent Effect,"30.3 µM, […]",16.75%
O=S(=O)(CCCN1CCOC(Cn2cccn2)C1)c1ccccc1 (stereo unspecified),Percent Effect,"30.3 µM, […]",8.687%
Cc1noc([C@H]2COC[C@H]3CN(C(=O)Cc4cccc(F)c4)C[C@H]32)n1,Percent Effect,"30.3 µM, […]",29.86%
